These results are taken from ChEMBL document CHEMBL3988442, “University of Dundee, Small-Polar-MMV Screening Library” (2021).

The campaign covered roughly 48,000 compounds. About 13,000 (27%) showed an effect of 50% or more. Some of the results follow.

In the assay the test system is Wolbachia pipientis. Briefly: Anti-Wolbachia Cell-Based Screen. Format: functional. Also noted: scale not given: in the data most compounds retested in dose-response had high values. The note with it: 5 µM.
Regarding `c1ccc(-c2nnc(CNCC3CCCN3c3cccnn3)o2)cc1` (centres undefined), the “Percent Effect” value was found to be -18.66%.

For `CN(C)C(=O)NCc1ncn2c1CN(Cc1ccco1)CCC2.O=C(O)C(F)(F)F`, the “Percent Effect” value was determined as -2.342%.

For the molecule `Cn1cccc1C(=O)N1CCCn2nc(CCC(=O)NC3CC3)cc2C1`, the “Percent Effect” value is on record as 139.6%.

In the case of `O=C(CCc1ccc(Cl)s1)N1CCCC(n2cncn2)C1` (centres undefined), the “Percent Effect” value is 2.271%.

For `Cc1cccc(-n2cnc(Cl)c2CO)c1`, the “Percent Effect” value is recorded as 116.1%.

On to `CC(C)c1noc(CN2CCN(C(=O)c3cccc(F)c3)CC2)n1`, for which the “Percent Effect” value is reported as 101.9%.

Consider `CC1CCCCN1c1nc2c(c(=O)[nH]1)CCN(Cc1ccc(O)cc1)C2` (centres undefined), for which the “Percent Effect” value is listed as 108.9%.

Take `CC(=O)NCCCSC1CCN(c2ccccc2Cl)C1=O` (centres undefined): the “Percent Effect” value is 1.299%.

Take `Cc1oncc1C(=O)N[C@@H]1CN(Cc2ccco2)C[C@@H]2CCCO[C@@H]21.O=C(O)C(F)(F)F`: the “Percent Effect” value amounted to 107.8%.

Take `O=C(CN1CCCS1(=O)=O)Nc1ccc(OC(F)F)cc1`: the “Percent Effect” value turned out to be 5.702%.

In the case of `CN1CCN(Cc2cnc3n2CCN(C(=O)N2CCCC2)C3)CC1`, the “Percent Effect” value was -14.55%.

Take `N#CC1(C(=O)N2CCC(Nc3cccnn3)CC2)CCCCC1`: the “Percent Effect” value is -1.01%.

Turning to `CN1CCc2cc(C(=O)N(C)C)c(NCC3CC3)nc2CC1.O=C(O)C(F)(F)F.O=C(O)C(F)(F)F`, the “Percent Effect” value is given as 92.24%.

Take `NCC1CCN(C2CCN(c3ccc(-c4ccco4)cc3)CC2)C1` (centres undefined): the “Percent Effect” value is listed as -12.7%.

For the molecule `CN(C)c1nccc(N2CCO[C@H]3CN(CC4CCOCC4)C[C@H]32)n1`, the “Percent Effect” value was determined as 11.02%.

Take `Cc1nc(COc2ccc(OCC(N)=O)cc2)oc1C`: the “Percent Effect” value is 23.22%.

`Cn1ncc2c(=O)[nH]c(CN(Cc3ccco3)C3CC3)nc21`: the “Percent Effect” value is recorded as 87.32%.

In the case of `O=c1nc(SCc2ccc(Cl)cc2)c2c(n1CCO)CCC2`, the “Percent Effect” value was 7.751%.

Turning to `Cc1ncc(CC(=O)N2CCC3(CCC(=O)N(C4CC4)C3)CC2)c(=O)[nH]1`, the “Percent Effect” value is on record as 3.916%.

As for `COc1cccc(C(=O)N2CCc3ncnc(C)c3CC2)c1`, the “Percent Effect” value is on record as -6.547%.

Consider `Cc1cc(C2CCCN2C(=O)COc2ccc(CC#N)cc2)no1` (centres undefined), for which the “Percent Effect” value is -10.78%.

As to `CN1CCC2(CC1)Cc1ccccc1CN(C(=O)CN)C2`, the “Percent Effect” value is recorded as 99.69%.

With `CCOCc1ccccc1NC(=O)NCC(c1cnn(C)c1)N(C)C` (centres undefined), the “Percent Effect” value is listed as -8.458%.

For the molecule `CN(Cc1ccc2nonc2c1)C(=O)CCc1cc2n(n1)CCCNC2`, the “Percent Effect” value is -9.744%.

Take `Cc1cc(-c2cnn(CCNC(=O)C3CCCO3)c2C2CC2)on1` (centres undefined): the “Percent Effect” value is given as -7.58%.

`COCC(=O)N1CC(c2ccnc(Nc3cc(C(F)(F)F)ccn3)n2)C1`: the “Percent Effect” value amounted to 171.1%.

For `CCS(=O)(=O)CC(=O)NCC1(c2c(F)cccc2F)CCCC1`, the “Percent Effect” value turned out to be -2.417%.

Take `COc1ccc(CCC(=O)N2CCNCC2C(=O)N2CCOCC2)cc1` (centres undefined): the “Percent Effect” value was 109%.

As to `Clc1ccc(OCCNC2(c3ccc(Br)cc3)CCOCC2)cc1`, the “Percent Effect” value was 18.48%.

In the case of `COc1ccnc(N2C[C@@H](NS(=O)(=O)N(C)C)[C@H](C(C)C)C2)n1`, the “Percent Effect” value is 1.494%.

Regarding `CC(=O)c1cc(CC(=O)NCc2ccc(F)cc2)cs1`, the “Percent Effect” value is recorded as -15.8%.

For `CC(=O)N1CC[C@H](c2nc3cc(C)ccc3o2)C1`, the “Percent Effect” value is reported as -3.722%.

As to `O=C(Nc1ccccc1)N1CCC2(CC(=O)N(c3ccsc3)C2)C1` (centres undefined), the “Percent Effect” value came out at 106%.

As for `COc1cccc(OC)c1C(C(=O)O)N(C)Cc1c(C)n[nH]c1C` (centres undefined), the “Percent Effect” value is reported as -9.19%.

For the molecule `CN(Cc1ccncc1)C1COC2(CCN(c3ncc(F)cn3)CC2)C1.O=C(O)C(F)(F)F.O=C(O)C(F)(F)F` (centres undefined), the “Percent Effect” value is -12.58%.

For `CCCc1nnsc1C(=O)N1CCN(CC(O)C2CC2)CC1.Cl` (centres undefined), the “Percent Effect” value is on record as -6.099%.

`O=C(O)C(F)(F)F.O=C(c1c[nH]cn1)N1CCC(F)(F)C2(CCN(c3ncccn3)C2)C1` (centres undefined): the “Percent Effect” value is listed as 7.042%.

Turning to `Cc1cccc(=O)n1CCC(=O)N(C)Cc1cccc2ncccc12`, the “Percent Effect” value is on record as -4.376%.

With `CC(C)N1CC(NC(=O)c2ccc(Cl)s2)CC1=O` (centres undefined), the “Percent Effect” value is reported as 98.39%.

As to `CCCc1n[nH]c(C2CN(C(=O)c3n[nH]c4ccccc34)CCO2)n1` (centres undefined), the “Percent Effect” value came to 103.5%.

For `COCC(=O)N1CCCn2c(CN3CCCC3=O)nnc2C1`, the “Percent Effect” value worked out at 88.29%.

Turning to `O=C1CCC2(CCN(c3ncc(F)cn3)CC2)N1CCN1CCCC1`, the “Percent Effect” value is 20.59%.

Turning to `CCc1ccc(C(=O)N2CCN(CC(C)O)CC2)o1` (centres undefined), the “Percent Effect” value is on record as -6.937%.

For `CN(C)C(=O)N1C[C@H]2CCC[C@@]2(COc2ccccn2)C1.O=C(O)C(F)(F)F`, the “Percent Effect” value is given as -14.43%.

Consider `O=C(CN1CCC(N2CCNC2=O)CC1)NCC(F)(F)F`, for which the “Percent Effect” value is recorded as -6.225%.

For the molecule `CCn1ccnc1CN1CCOC(CNc2cccnn2)C1` (centres undefined), the “Percent Effect” value was 10.18%.

For `O=C(NCc1nnc2n1CCC2)NCC1(c2cccc(F)c2)CC1`, the “Percent Effect” value is reported as 112.3%.

For the molecule `CCC(CO)N(Cc1ccccn1)C(=O)c1ccc(CSC)o1` (centres undefined), the “Percent Effect” value is listed as 18.24%.

Turning to `O=C(CCn1cncn1)N1C[C@H]2CC[C@@H]1CN(Cc1ccncc1)C2`, the “Percent Effect” value is 5.769%.

With `Cc1cccc(-c2noc(CN3CC(n4cccn4)C3)n2)c1`, the “Percent Effect” value is reported as 120.1%.

For `O=C(c1ccccn1)N1CCC(S(=O)(=O)c2ccccc2)C1` (centres undefined), the “Percent Effect” value was 101.3%.

Turning to `CC(C)N1CCOC(CC(=O)N2CCCN(Cc3ccncc3)CC2)C1` (centres undefined), the “Percent Effect” value stood at 108.1%.

For `CN1CCC2(CCCN(c3nccc(C(F)(F)F)n3)C2)CC1.O=C(O)C(F)(F)F`, the “Percent Effect” value is on record as -32.78%.

As for `Cc1ccccc1CN(C)C(=O)c1ccoc1`, the “Percent Effect” value amounted to -7.893%.

For the molecule `CCc1ccsc1C(=O)NC(C#N)CC` (centres undefined), the “Percent Effect” value was 105.4%.

`CO[C@H]1CN(C(=O)c2ccc[nH]2)[C@@H]2COC[C@H]12`: the “Percent Effect” value is reported as 98.6%.

In the case of `CCCNCc1cn(Cc2ccccc2)nc1-c1cccnc1.Cl`, the “Percent Effect” value is reported as -0.3485%.

On to `Cc1cc(-c2cccnc2)nc(C2CCCN2S(C)(=O)=O)n1` (centres undefined), for which the “Percent Effect” value is recorded as 97.49%.

As for `Cc1cnn(CC2CN(CCCS(=O)(=O)N(C)C)CCO2)c1` (centres undefined), the “Percent Effect” value was found to be 6.483%.

Turning to `Cc1nc(CN2C[C@@H](NS(=O)(=O)N(C)C)[C@H](C(C)C)C2)cs1`, the “Percent Effect” value is on record as -0.9733%.

For `Cn1ccnc1-c1ccc(NCCC2COc3ccccc3O2)nn1` (centres undefined), the “Percent Effect” value is listed as 7.675%.

For `O=C(O)C(F)(F)F.O=C(c1ccoc1)N1CCOC2(COCCN(CC3CC3)C2)C1` (centres undefined), the “Percent Effect” value is recorded as 89.02%.

Regarding `CSc1nc2ncc3c(=O)n(CCN4CCCCC4)ccc3n2n1`, the “Percent Effect” value was 124.9%.

As for `O=C(CCc1ccccc1)N1CCC(c2n[nH]c(C3CC3)n2)CC1`, the “Percent Effect” value is reported as -4.114%.

Regarding `CCCc1nc(N2CCC(CCO)CC2)c2cnn(C)c2n1`, the “Percent Effect” value was -6.253%.

`c1csc(-c2noc(C3CCCOC3)n2)c1` (centres undefined): the “Percent Effect” value amounted to -23.77%.

Regarding `CN(C)CCOCC1CN(C(=O)c2ccccn2)Cc2ccnn2C1` (centres undefined), the “Percent Effect” value is -6.376%.

Take `CC(C)NC(=O)N1CCC2(CC(=O)N(c3cccc(C#N)c3)C2)C1` (centres undefined): the “Percent Effect” value is reported as -3.038%.

Regarding `CCN1CCN2CCCN(S(=O)(=O)c3cccc(F)c3)C2C1=O` (centres undefined), the “Percent Effect” value is reported as 4.508%.
